Tg IFNy HTS = T. gondii growth inhibition with IFN-gamma, primary screen, cell-based. Toxoplasma gondii growth in IFN-gamma-treated host cells; hits give low values. activity change, negative = inhibition, % (no concentration beside the values). 3.8% of 69,000 active. AID 1259416, 2018; in the data active = activity change below about -70%, passing the limit was not always enough;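 also: host cells are HeLa cells infected with Toxoplasma gondii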
* = called active by the depositor; ! = repeats disagree. Many of the other results were omitted from the sample, so hits are more common in it than they were.

SMILES	Tg IFNy HTS
O=S(=O)(c1ccccc1)N1CCN(CC(O)COc2ccc3ccccc3c2)CC1 (centres undefined)	-83*
Cn1ccc2c(-c3ccc(C(=O)N4CCCC4)cn3)ccnc21	52
O=C(O)Cn1cc(Br)c(=O)[nH]c1=O	-64
Cc1ccc(C2c3[nH]c4ccccc4c3CCN2C(=O)c2cc3ccccc3[nH]2)cc1 (centres undefined)	-79*
COc1ccc2[nH]c3c(c2c1)CCNC31C(=O)N(CCC(C)C)c2ccccc21 (centres undefined)	68
CC(C)CN1CCC(CNC(=O)c2ccc(-c3ccc4c(c3)OCCO4)nc2)C1 (centres undefined)	16
O=C(CCC(=O)N1CC(=O)Nc2ccccc21)Nc1cccc(-n2cccn2)c1	1
CN(Cc1nc2ccccc2s1)C(=O)CN(C)C1CCS(=O)(=O)C1 (centres undefined)	-6
C#CCN1C(C)=C(C(=O)OC)C(c2cccc([N+](=O)[O-])c2)C(C(=O)OCC)=C1C (centres undefined)	15
CCNC(=O)c1nc(Nc2ccccc2)c2ccccc2n1	-27
CS(=O)(=O)N1CC[C@@H]2OCC[C@@H](C(=O)NCc3cccnc3)[C@@H]2C1	-4
COc1ccc(F)cc1S(=O)(=O)NCCc1sc(-c2cccc(F)c2)nc1C	39
COCCn1c2c(ccc1=O)CC(NCc1cccc(C#N)c1)CC2 (centres undefined)	-1
CCC1CN(Cc2cccnc2N)CCN1C(C)C (centres undefined)	1
O=c1[nH]c(O)c(N=Nc2ccc(S(=O)(=O)N3CCCC3)cc2)c(=O)[nH]1	-74*
CCCCCCCCNC(C)C(O)c1ccc(SC(C)C)cc1 (centres undefined)	-78*!
CCCN(CCC)S(=O)(=O)c1ccc(C(=O)NCCc2ccc(OC)c(OC)c2)cc1	-47
COc1ccc([C@@H]2C[C@H](NC(C)=O)C[C@H](c3ccc(Cl)cc3)O2)cn1	-3
CCc1ccc(Nc2nc(C(=O)NC3CCCC3)nc3ccccc23)cc1	-63
C=CCOCc1nnn2c1CN(Cc1cnn(C)c1)CC2	-2
Cc1ccc(-n2c(SCc3nc(-c4ccccc4C)oc3C)nc3c(=O)[nH]cnc32)cc1	109
CCC(=O)Nc1cccc(Oc2nc(Nc3ccc(N4CCN(C)CC4)cc3OC)ncc2Cl)c1	-19
CCc1nc(-c2c(-c3ccccc3)ncn2CCCO)c(C)[nH]1	3
Cc1cc2nc(C(=O)N3CCCC4(CC3)CNC(=O)O4)cc(C)n2n1 (centres undefined)	-3
FC(F)(F)c1cc(-c2nnc(N3CCCC3)o2)cc(C(F)(F)F)c1	40
SMILES	Tg IFNy HTS
O=C(NC(=O)c1ccccc1O)c1ccoc1	-84*
Cc1ccccc1N1CC2(CCN(C(=O)c3cnc4ccccc4c3)C2)CC1=O (centres undefined)	-3
Cc1cc(Cc2ccc(NC(=O)C(F)(F)F)c(C)c2)ccc1NC(=O)C(F)(F)F	-17
CCc1nnc(CN2C[C@H]3OC(=O)N(CCCN4CCOCC4)[C@H]3C2)o1	8
Cc1cc(C)n(CC(C)C(=O)NC(Cc2cccs2)c2nccs2)n1 (centres undefined)	70
C[C@@H]1CN([C@H](C)CO)S(=O)(=O)c2ccc(C#CC(C)(C)O)cc2O[C@@H]1CN(C)Cc1ccc(F)cc1	150
O=C(N/N=C/c1ccc([N+](=O)[O-])o1)c1ccc(O)cc1	-81*!
CCOC(=O)CC1CCCCN1Cc1nnc(-c2ccco2)o1 (centres undefined)	10
COc1ccc(-c2nc3c(s2)CN(S(=O)(=O)c2ccc(C(C)(C)C)cc2)CC3)cc1	-1
CCN1CCOCC2(CCCN(C(=O)Cc3ccsc3)C2)C1 (centres undefined)	-80*
C=C1SC(=Nc2cccc(OC)c2)N(C(=O)C(c2ccccc2)C2CCCC2)C1(C)C (centres undefined)	-90*
CC1(C)CC(=O)c2c(C(F)(F)F)nn(-c3ccc(C(N)=O)c(NC4CCC(OC(=O)CN)CC4)c3)c2C1 (centres undefined)	-76*
O=C(c1cc(C2CC2)[nH]n1)N1CCN(Cc2ccccc2CO)CC1	5
CC/C=C/CC(=O)Nc1cccc(NC(=O)Cc2ccccc2)c1	-12
CC(=O)[C@H]1CCC2C3CCC4=CC(=O)CC[C@]4(C)C3[C@H](OC(=O)CCC(=O)O)C[C@@]21C (some centres undefined)	9
CSc1ccc(-c2nc3c([nH]2)c(=O)n(C)c(=O)n3C)cc1	15
OCC1(CCc2ccccc2)CCN(c2nccc(N3CCC(O)C3)n2)CC1 (centres undefined)	-13
Cc1cc(-c2cc(O)ccc2Cl)cc2nnc(Nc3ccc(OCCN4CCCC4)cc3)nc12	-91*
Cc1ccc(NC(=O)c2c(O)c3cccnc3n(-c3cccc(F)c3)c2=O)c(C)c1	-33
COc1ccccc1NC(=O)N1C[C@H](O)COC[C@H]2O[C@H](CC(=O)N3CCC(Cc4ccccc4)CC3)CC[C@@H]21	-28
CCOC[C@]12COC[C@H]1CN(C(=O)COC1CCCC1)C2	-8
C=C[C@H]1CN2CC[C@H]1C[C@H]2[C@H](O)c1ccnc2ccc(OC)cc12	-85*
COC(=O)c1[nH]ncc1CN1CCN(C(=O)c2ccc(OC)cc2)CC1	-3
CNC(=O)[C@@H]1CC2CN(S(=O)(=O)c3ccc(C)c(F)c3)CC2N1C (some centres undefined)	-93*
C#C[C@]1(O)CC[C@@H]2C3[C@H](C)CC4=C(CCC(=O)C4)[C@H]3CC[C@@]21C (some centres undefined)	3
SMILES	Tg IFNy HTS
O=C(Oc1ccc2c3c(c(=O)oc2c1)CCC3)c1ccccc1	6
COC(=O)c1c(NCc2ccc(F)cc2F)c2cc(F)ccc2[nH]c1=O	6
Clc1ccc(CN(Cc2ccccc2)Cc2nnnn2C2CCCCC2)cc1	2
Cc1cnc(C(=O)N2CCC3(CC2)CC(c2ccccc2)C(=O)N3)cn1 (centres undefined)	3
CCc1cn[nH]c1C1CCN(C(=O)CCc2ccc(=O)[nH]n2)CC1	6
Cc1ccc(Cl)cc1NC(=O)Cn1ncc2c(N3CCCC3)ncnc21	-13
CCn1c(CSc2ccccc2)nc2ccccc21	11
Cc1cc(NC(=O)CSc2nnc3n(Cc4ccccc4)c4ccccc4n23)no1	-2
Cc1ccsc1C(=O)N1CCc2ncc(CN(C)C)n2CC1	3
Cc1cc2ncc(-c3ccccc3)nc2cc1C	401
COc1ccccc1CCn1cnc(-c2ccccc2)c1C1CCOCC1	-52
CCCn1nc(C)c(-c2cncn2CCOc2cccc(C)c2C)c1C	28
CN1CCC2(CC1)CN(C(=O)COCC1CCCO1)CCCN2C (centres undefined)	-38
O=C(Nc1ccc(-c2nc(-c3ccccc3)co2)cc1)Nc1cccc(Cl)c1	-11
COc1ccc(Oc2ccc(NC(=O)C3C4CC5OC(=O)C3C5C4)cc2)cc1 (centres undefined)	-7
Cc1noc(C)c1NC(=O)Nc1ccc2c(c1)C(=O)N([C@@H](C)CO)C[C@H](C)[C@H](CN(C)S(=O)(=O)c1cccs1)OCCCC[C@@H](C)O2	328
CCN(C)Cc1ccc(-c2nc(-c3ccncc3)cc(=O)[nH]2)cc1	0
COc1cc(C(=O)Nc2ccccc2-c2nc3ccccc3s2)cc(OC)c1OC	-90*
COc1cccc(N2CCN(C(=O)C3=C(C)C(=O)OC34CCN(S(C)(=O)=O)CC4)CC2)c1	17
O=C(c1cnccn1)N1CCC(c2nc3ccc(-c4cccc(F)c4)cn3n2)CC1	-72*
COc1ccc(NC(=O)[C@@H](OC)c2ccccc2)c(NC(=O)C(C)C)c1	-6
CCC(c1ccncc1)n1ccnc1-c1ccc(OC)cc1OC (centres undefined)	-49
O=C(c1csc(-c2ccc(N3CCCC3)nc2)n1)N1CCC2(CC1)OCCO2	41
COc1ccccc1C(=O)Nc1cccc(NC(=O)c2c(Cl)cnn2C)c1	-85*
Cc1cccc(Nc2nc(C(=O)Nc3c(C)cccc3C)nc3ccccc23)c1	-70*
C[C@H]1[C@H](C)CC[C@]2(C(=O)O)CC[C@]3(C)C(=CCC4[C@@]5(C)C[C@@H](O)[C@H](O)[C@@](C)(CO)C5CC[C@]43C)[C@H]12 (some centres undefined)	23

High-throughput results: PubChem BioAssay, Broad Institute
